# The supplement of paper PMC4466140
# Assays:
# Assay in all cases: SPOT peptide array binding signal intensity (averaged, normalized) (arbitrary units (background-subtracted, floor 0; scale differs between SH3 domains)); higher = stronger binding of the SH3 domain to the peptide
# AgAbp1 = target: AgAbp1
# Method in brief: (§1)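 Binding signal is given in arbitrary units that differ between domains and is the normalized, background-subtracted spot intensity averaged across replicates. Each GST-SH3 fusion from one of four yeast species was made in E. coli BL21(DE3), purified on glutathione Sepharose and incubated at 10 μg/ml overnight at 4°C on cellulose-bound synthetic 15-mer peptides in which cysteines were replaced by serines. Detection used anti-GST antibody, an HRP anti-mouse secondary and luminol, followed by imaging and Genespotter quantification.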
# AgBbc1 = target: AgBbc1
# Method in brief: as §1
# AgBem1-D1 = target: AgBem1-D1
# Method in brief: as §1
# AgBzz1-D1 = target: AgBzz1-D1
# Method in brief: as §1
# AgBzz1-D2 = target: AgBzz1-D2
# Method in brief: as §1
# AgCyk3 = target: AgCyk3
# Method in brief: as §1
# AgFus1 = target: AgFus1
# Method in brief: as §1
# AgHof1 = target: AgHof1
# Method in brief: as §1
# AgHse1 = target: AgHse1
# Method in brief: as §1
# AgLsb1 = target: AgLsb1
# Method in brief: as §1
# AgLsb4 = target: AgLsb4
# Method in brief: as §1
# AgMyo5 = target: AgMyo5
# Method in brief: as §1
# AgNbp2 = target: AgNbp2
# Method in brief: as §1
# AgRvs167 = target: AgRvs167
# Method in brief: as §1
# AgSho1 = target: AgSho1
# Method in brief: as §1
# AgSla1-D1-D2 = target: AgSla1-D1-D2
# Method in brief: as §1
# AgSla1-D3 = target: AgSla1-D3
# Method in brief: as §1
# CaAbp1-D1 = target: CaAbp1-D1
# Method in brief: as §1
# CaAbp1-D2 = target: CaAbp1-D2
# Method in brief: as §1
# CaBbc1 = target: CaBbc1
# Method in brief: as §1
# CaBem1-D1 = target: CaBem1-D1
# Method in brief: as §1
# CaBzz1-D1 = target: CaBzz1-D1
# Method in brief: as §1
# CaBzz1-D2 = target: CaBzz1-D2
# Method in brief: as §1
# CaCyk3 = target: CaCyk3
# Method in brief: as §1
# CaFus1 = target: CaFus1
# Method in brief: as §1
# CaHof1 = target: CaHof1
# Method in brief: as §1
# CaHse1 = target: CaHse1
# Method in brief: as §1
# CaLsb1 = target: CaLsb1
# Method in brief: as §1
# CaLsb4 = target: CaLsb4
# Method in brief: as §1
# CaMyo5 = target: CaMyo5
# Method in brief: as §1
# CaNbp2 = target: CaNbp2
# Method in brief: as §1
# CaRvs167 = target: CaRvs167
# Method in brief: as §1
# CaRvs167-3 = target: CaRvs167-3
# Method in brief: as §1
# CaSho1 = target: CaSho1
# Method in brief: as §1
# CaSla1-D1-D2 = target: CaSla1-D1-D2
# Method in brief: as §1
# CaSla1-D3 = target: CaSla1-D3
# Method in brief: as §1
# ScAbp1 = target: ScAbp1
# Method in brief: as §1
# ScBbc1 = target: ScBbc1
# Method in brief: as §1
# ScBem1-D1 = target: ScBem1-D1
# Method in brief: as §1
# ScBzz1-D1 = target: ScBzz1-D1
# Method in brief: as §1
# ScBzz1-D2 = target: ScBzz1-D2
# Method in brief: as §1
# ScCyk3 = target: ScCyk3
# Method in brief: as §1
# ScFus1 = target: ScFus1
# Method in brief: as §1
# ScHof1 = target: ScHof1
# Method in brief: as §1
# ScHse1 = target: ScHse1
# Method in brief: as §1
# ScLsb1 = target: ScLsb1
# Method in brief: as §1
# ScLsb2 = target: ScLsb2
# Method in brief: as §1
# ScLsb3 = target: ScLsb3
# Method in brief: as §1
# ScLsb4 = target: ScLsb4
# Method in brief: as §1
# ScMyo3 = target: ScMyo3
# Method in brief: as §1
# ScMyo5 = target: ScMyo5
# Method in brief: as §1
# ScNbp2 = target: ScNbp2
# Method in brief: as §1
# ScPex13 = target: ScPex13
# Method in brief: as §1
# ScRvs167 = target: ScRvs167
# Method in brief: as §1
# ScSho1 = target: ScSho1
# Method in brief: as §1
# ScSla1-D1-D2 = target: ScSla1-D1-D2
# Method in brief: as §1
# ScSla1-D3 = target: ScSla1-D3
# Method in brief: as §1
# SpAbp1-D1 = target: SpAbp1-D1
# Method in brief: as §1
# SpBbc1 = target: SpBbc1
# Method in brief: as §1
# SpBzz1-D1 = target: SpBzz1-D1
# Method in brief: as §1
# SpBzz1-D2 = target: SpBzz1-D2
# Method in brief: as §1
# SpCyk3 = target: SpCyk3
# Method in brief: as §1
# SpHof1 = target: SpHof1
# Method in brief: as §1
# SpHof1-2 = target: SpHof1-2
# Method in brief: as §1
# SpHof1-3 = target: SpHof1-3
# Method in brief: as §1
# SpHse1 = target: SpHse1
# Method in brief: as §1
# SpLsb1 = target: SpLsb1
# Method in brief: as §1
# SpLsb4 = target: SpLsb4
# Method in brief: as §1
# SpMyo1 = target: SpMyo1
# Method in brief: as §1
# SpNbp2 = target: SpNbp2
# Method in brief: as §1
# SpPex13 = target: SpPex13
# Method in brief: as §1
# SpRvs167 = target: SpRvs167
# Method in brief: as §1
# SpSla1-D1-D2 = target: SpSla1-D1-D2
# Method in brief: as §1
# SpSla1-D3 = target: SpSla1-D3
# Method in brief: as §1
binder,measurement,setting,value
RKNRAPPQRPRFNRE,SPOT peptide array binding signal intensity,AgAbp1,777
same,SPOT peptide array binding signal intensity,AgBbc1,536
same,SPOT peptide array binding signal intensity,AgBem1-D1,379
same,SPOT peptide array binding signal intensity,AgBzz1-D1,248
same,SPOT peptide array binding signal intensity,AgBzz1-D2,220
same,SPOT peptide array binding signal intensity,AgCyk3,7
same,SPOT peptide array binding signal intensity,AgFus1,404
same,SPOT peptide array binding signal intensity,AgHof1,117
same,SPOT peptide array binding signal intensity,AgHse1,469
same,SPOT peptide array binding signal intensity,AgLsb1,267
same,SPOT peptide array binding signal intensity,AgLsb4,71
same,SPOT peptide array binding signal intensity,AgMyo5,2.5
same,SPOT peptide array binding signal intensity,AgNbp2,1890
same,SPOT peptide array binding signal intensity,AgRvs167,8.33
same,SPOT peptide array binding signal intensity,AgSho1,47.5
same,SPOT peptide array binding signal intensity,AgSla1-D1-D2,320
same,SPOT peptide array binding signal intensity,AgSla1-D3,39.2
same,SPOT peptide array binding signal intensity,CaAbp1-D1,976
same,SPOT peptide array binding signal intensity,CaAbp1-D2,788
same,SPOT peptide array binding signal intensity,CaBbc1,945
same,SPOT peptide array binding signal intensity,CaBem1-D1,39
same,SPOT peptide array binding signal intensity,CaBzz1-D1,2100
same,SPOT peptide array binding signal intensity,CaBzz1-D2,1120
same,SPOT peptide array binding signal intensity,CaCyk3,642
same,SPOT peptide array binding signal intensity,CaFus1,706
same,SPOT peptide array binding signal intensity,CaHof1,0.5
same,SPOT peptide array binding signal intensity,CaHse1,89.8
same,SPOT peptide array binding signal intensity,CaLsb1,7
same,SPOT peptide array binding signal intensity,CaLsb4,646
same,SPOT peptide array binding signal intensity,CaMyo5,9.25
same,SPOT peptide array binding signal intensity,CaNbp2,1020
same,SPOT peptide array binding signal intensity,CaRvs167,26.5
same,SPOT peptide array binding signal intensity,CaRvs167-3,28.5
same,SPOT peptide array binding signal intensity,CaSho1,117
same,SPOT peptide array binding signal intensity,CaSla1-D1-D2,752
same,SPOT peptide array binding signal intensity,CaSla1-D3,15
same,SPOT peptide array binding signal intensity,ScAbp1,369
same,SPOT peptide array binding signal intensity,ScBbc1,290
same,SPOT peptide array binding signal intensity,ScBem1-D1,112
same,SPOT peptide array binding signal intensity,ScBzz1-D1,46
same,SPOT peptide array binding signal intensity,ScBzz1-D2,26
same,SPOT peptide array binding signal intensity,ScCyk3,88
same,SPOT peptide array binding signal intensity,ScFus1,209
same,SPOT peptide array binding signal intensity,ScHof1,2.5
same,SPOT peptide array binding signal intensity,ScHse1,761
same,SPOT peptide array binding signal intensity,ScLsb1,162
same,SPOT peptide array binding signal intensity,ScLsb2,196
same,SPOT peptide array binding signal intensity,ScLsb3,622
same,SPOT peptide array binding signal intensity,ScLsb4,34.5
same,SPOT peptide array binding signal intensity,ScMyo3,8.5
same,SPOT peptide array binding signal intensity,ScMyo5,10
same,SPOT peptide array binding signal intensity,ScNbp2,4060
same,SPOT peptide array binding signal intensity,ScPex13,128
same,SPOT peptide array binding signal intensity,ScRvs167,192
same,SPOT peptide array binding signal intensity,ScSho1,979
same,SPOT peptide array binding signal intensity,ScSla1-D1-D2,1390
same,SPOT peptide array binding signal intensity,ScSla1-D3,30.2
same,SPOT peptide array binding signal intensity,SpAbp1-D1,634
same,SPOT peptide array binding signal intensity,SpBbc1,25.5
same,SPOT peptide array binding signal intensity,SpBzz1-D1,707
same,SPOT peptide array binding signal intensity,SpBzz1-D2,23
same,SPOT peptide array binding signal intensity,SpCyk3,9.5
same,SPOT peptide array binding signal intensity,SpHof1,200
same,SPOT peptide array binding signal intensity,SpHof1-2,13.5
same,SPOT peptide array binding signal intensity,SpHof1-3,286
same,SPOT peptide array binding signal intensity,SpHse1,253
same,SPOT peptide array binding signal intensity,SpLsb1,190
same,SPOT peptide array binding signal intensity,SpLsb4,707
same,SPOT peptide array binding signal intensity,SpMyo1,14
same,SPOT peptide array binding signal intensity,SpNbp2,307
same,SPOT peptide array binding signal intensity,SpPex13,32
same,SPOT peptide array binding signal intensity,SpRvs167,67.8
same,SPOT peptide array binding signal intensity,SpSla1-D1-D2,48
same,SPOT peptide array binding signal intensity,SpSla1-D3,7
